Data reported in PubChem BioAssay (Tox21).
Inconclusive results are not listed. Unmarked numbers belong to inactive results. Calls come from the whole dose curve.

The compounds below were run against Beta-2 adrenergic receptor (Homo sapiens) (UniProt P07550) (assay: Adrenergic beta2 receptor (ADRB2) small molecule agonists, cell-based qHTS assay (AID 1963593)). Conditions: CHO-ADRB2 cells, cAMP HTRF, 30 min; series mostly up to 92.4 µM; activation: at the top concentration.
Text: National Center for Advancing Translational Sciences [NCATS]
Division of Preclinical Innovation [DPI]
U.S. Environmental Protection Agency [EPA]
National Institutes of Environmental Health Sciences [NIEHS]
National Toxicology Program [NTP]
U.S. Food and Drug Administration [FDA]
Beta adrenergic receptors (Beta-ARs) belong to the G-protein coupled receptor (GPCR) superfamily, includes three subtypes - beta1, beta2, and beta3. Beta1-AR is the predominant receptor subtype expressed in the heart, and beta2-AR is expressed in the kidney, lung, blood vessel and in the heart, and beta3 is found in the adipocytes. Beta1 and 2 ARs couple to Gs protein and elevate cyclic adenosine mono phosphate (cAMP), which activates protein kinase A and leads to the downstream signaling responsible for the physiological actions. Beta-AR agonists or antagonists are the most prescribed therapeutic agents for heart failure and asthma, and these were one of the first target receptors for the rational drug design. Tox21 10K compound library was screened using the cAMP-Gs dynamic assay (Cisbio Bioassays, Shelton, CT) to identify agonists/antagonists of the Gs-coupled human adrenergic, beta2 receptor (ADRB2) in the CHO-ADRB2 cell line (Codex BioSolutions, Inc. Gaithersburg, MD), which stably over-expresses ADRB2. The principle of cAMP-Gs dynamic assay is based on HTRF technology, which facilitates the fluorescence resonance energy transfer (FRET) between donor Europium cryptate and acceptor d2-labeled cAMP. The cAMP generated within cells competes with the red acceptor, d2-labled cAMP, for binding to the monoclonal anti-cAMP-cryptate (Europium donor). An increase in intracellular cAMP leads to the disruption of FRET signal, and the signal is inversely proportional to the cAMP concentration. Isoproterenol HCl (Sigma-Aldrich, St. Louis, MO) was used as a positive control in the screening.
Tox21 Assay Protocol Summary:
CHO-ADRB2 cells were dispensed at 1,000/well in 4uL assay medium into white/solid 1536-well plates (Greiner Bio-One North America Inc., Monroe, NC) using a Multidrop Combi dispenser (ThermoFisher Scientific, Waltham, MA). The assay plates were incubated at 37C and 5% CO2 for an overnight (18-20hr). Then positive control and test compounds dissolved in DMSO were transferred to the assay plates at 23nL using a Pintool station (Wako, San Diego, CA). Following the compound and positive control transfer, 1uL stimulation mix containing 100uM IBMX and 25uM Ro-20-1724 was added to each well of the assay plates using BioRAPTR Flying Reagent Dispenser (FRD, Beckman Coulter, Brea, CA). The assay plates were incubated at room temperature for 0.5hr. Then 2.5ul each d2-labled cAMP and anti-cAMP-cryptate solutions were added separately to each well of the assay plates using an FRD and the assay plates were incubated at room temperature for 1hr.
% is set by controls: 0 for no effect and ±100 for the full control effect.

Beta-2 adrenergic receptor (Homo sapiens), sequence (P07550 whole entry, looked up): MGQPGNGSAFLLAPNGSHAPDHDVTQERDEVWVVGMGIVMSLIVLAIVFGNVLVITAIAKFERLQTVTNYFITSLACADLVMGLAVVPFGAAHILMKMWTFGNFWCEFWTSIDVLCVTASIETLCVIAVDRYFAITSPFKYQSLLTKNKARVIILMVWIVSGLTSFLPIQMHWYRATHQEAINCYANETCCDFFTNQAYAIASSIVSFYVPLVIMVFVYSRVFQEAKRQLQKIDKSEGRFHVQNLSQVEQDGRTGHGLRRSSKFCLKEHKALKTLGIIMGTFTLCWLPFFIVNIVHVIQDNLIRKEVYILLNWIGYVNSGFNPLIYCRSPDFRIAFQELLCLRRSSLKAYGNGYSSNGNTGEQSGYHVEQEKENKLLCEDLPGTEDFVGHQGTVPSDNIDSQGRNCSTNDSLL

| SMILES | activation |
| --- | --- |
| CCC[Si](OC)(OC)OC | -0.259% |
| Cc1c(Cl)cccc1Cl | 29.5% |
| CC(=O)OC(C)OC(=O)C(C)c1ccc(-c2ccccc2)c(F)c1 (stereo not given) | -20% [at 42.5 µM] |
| CC(=O)CCC1=C(C)CCCC1(C)C | 12.2% |
| O=S(=O)(c1cccc2cnccc12)N1CCCNCC1 | 15.3% [at 42.5 µM] |
| CCCCCCCCCCCCCCC[C@H](O)[C@@H](N)CO | 6.24% [at 42.5 µM] |
| CC/C=C\C/C=C\C/C=C\CCCCCCCC(=O)OCC | -24.5% |
| O=C(O)c1ccc2cc(C(=O)O)ccc2c1 | -8.73% |
| CS(=O)(=O)c1ccc([C@@H](CC2CCCC2)C(=O)Nc2cnccn2)cc1Cl | 14.7% |
| O=C(CC(=O)c1ccccc1)c1ccccc1 | -7.87% |
| O=C(O)c1ccccc1Nc1cc(Cl)ccc1C(=O)O | -0.399% [at 19 µM] |
| CCN1CCC[C@H]1CNC(=O)c1c(OC)ccc(Br)c1OC | -33.6% [at 42.5 µM] |
| C[C@H](CCC(=O)O)[C@H]1CC[C@H]2[C@@H]3CC[C@@H]4C[C@H](O)CC[C@]4(C)[C@H]3CC[C@]12C | 4.09% |
| CC1=NN(c2cc(S(=O)(=O)O)ccc2Cl)C(=O)C1N=Nc1ccccc1 (stereo not given) | -25.5% |
| COCc1nnc(-c2ccc[n+]([O-])c2)n1-c1c(Cl)c(Cl)cc2[nH]c(=O)c(=O)[nH]c12 | 25.2% |
| CC[N+](CC)(CC)CCOC(=O)C(C1CCCC1)C1CCCC1 | 21.9% [at 42.5 µM] |
| CCCc1c(OCCCOc2ccc(OCC(=O)O)cc2)ccc(C(C)=O)c1O | 27.9% |
| COc1nc(C)nc(Cl)c1NC1=NCCN1 | 18.5% [at 42.5 µM] |
| Cc1coc2ccccc2c1=O | 1.93% [at 42.5 µM] |
| O=C1c2ccccc2C(=O)c2c1ccc(O)c2O | -29.8% [at 42.5 µM] |

| SMILES | activation |
| --- | --- |
| NC(N)=NCCN1CCCCCCC1 | 1.36% [at 0.349 µM] |
| Nc1ccc(F)cc1F | -0.187% |
| CCCCOC(=O)c1ccccc1 | 20.9% |
| CCN(Cc1ccncc1)C(=O)C(CO)c1ccccc1 (stereo not given) | 8.03% [at 42.5 µM] |
| CC(C)=CCCC(C)CCOC=O (stereo not given) | 12.6% |
| O=C(CS)OCCOC(=O)CS | 0.789% |
| CC(=O)[O][Al] | -19.4% |
| COc1cc(N)ccc1C | -31.8% |
| O=Cc1ccccc1Cl | -6.56% |
| COc1cc2nc(N(C)CCCNC(=O)C3CCCO3)nc(N)c2cc1OC (stereo not given) | -30.6% [at 42.5 µM] |
| O=Cc1ccccc1S(=O)(=O)O | 2.77% |
| OC[C@H]1O[C@@H](n2cnc3c(=S)nc[nH]c32)[C@H](O)[C@@H]1O | 0.547% [at 42.5 µM] |
| C[C@@H]1C[C@H]2[C@@H]3C[C@H](F)C4=CC(=O)C=C[C@]4(C)[C@@]3(F)[C@@H](O)C[C@]2(C)[C@@]1(O)C(=O)CO | 7.69% [at 42.5 µM] |
| CCCCCCOC(=O)CC(CC(=O)OCCCCCC)(OC(=O)CCC)C(=O)OCCCCCC | 27.5% |
| O=C(O)c1c(Cl)ccc(Cl)c1Cl | -3.35% |
| CC(C)c1cccc(C(C)C)c1NC(=O)NS(=O)(=O)c1cc(C(C)(C)O)co1 | -23.3% |
| CC(C)C(OC(=O)c1ccccc1)C(C)(C)COC(=O)c1ccccc1 (stereo not given) | 22% |
| C=CC(=O)[O-].C=CC(=O)[O-].[Zn+2] | 16.9% |
| COc1cc(NS(=O)(=O)c2ccc(N)cc2)nc(C)n1 | -24.5% [at 42.5 µM] |
| CCC(C)(C)OC | 19.1% |
